Measured values from PubChem BioAssay.
For some assays here: Measured potencies and affinities stand elsewhere. Activity calls are given as the source filed them. Unless noted, no rule for the calls is given here.

Key:
[1] = antimalarial activity against Dd2 strain (AID 2302;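 active = growth inhibition above 50% at the single 2 µM test dose, taken to imply half-maximal potency below 2 µM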;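 also: 0% = DMSO untreated growth and 100% = chloroquine plus artemisinin killed control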); conditions: P. falciparum Dd2 in RBCs, LDH growth readout, 72 h; at 2 µM; active compounds read high
[2] = human hepatoma cell viability loss – ATP luminescence, cytotoxicity control for P. falciparum antimalarial project, primary screen (AID 2303;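 active = inhibition above 50%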;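 also: 0% = DMSO wells and 100% = digitonin-killed cells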); conditions: HepG2 viability, 24-48 h, at 10 µM, active compounds read high
[3] = target: L-lactate dehydrogenase (Plasmodium falciparum (isolate CDC / Honduras)) (UniProt Q27743); test: PfLDH activity inhibition – cell lysate, 3D7 strain, counter-screen for P. falciparum growth inhibition project (AID 2304);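 also: 0% = vehicle and 100% = reference inhibitor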; conditions: P. falciparum 3D7 crude extract, LDH APAD/NBT absorbance; at 2 µM; active compounds read high
L-lactate dehydrogenase (Plasmodium falciparum (isolate CDC / Honduras)), sequence (Q27743 whole entry, looked up): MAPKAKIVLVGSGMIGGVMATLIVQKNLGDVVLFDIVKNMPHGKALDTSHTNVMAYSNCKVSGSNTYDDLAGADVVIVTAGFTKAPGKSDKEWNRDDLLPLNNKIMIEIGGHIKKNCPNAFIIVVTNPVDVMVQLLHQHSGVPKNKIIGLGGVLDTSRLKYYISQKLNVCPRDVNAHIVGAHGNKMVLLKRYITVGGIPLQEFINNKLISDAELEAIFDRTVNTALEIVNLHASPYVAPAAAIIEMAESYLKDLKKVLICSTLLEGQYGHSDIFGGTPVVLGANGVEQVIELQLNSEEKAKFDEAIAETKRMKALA

[4] = inhibition of 3D7 malaria parasite growth – strain 3D7 (AID 2306);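 also: 0% = DMSO wells and 100% = chloroquine plus artemisinin control wells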; conditions: P. falciparum 3D7 erythrocytic growth, LDH absorbance, 72 h; at 2 µM; active compounds read high
[5] = target: Calcium-dependent protein kinase 1 (Plasmodium falciparum (isolate 3D7)) (UniProt P62344); test: PfCDPK1 kinase inhibitors, biochemical, TCAMS library (AID 1159585; cut-off not given, nearly all actives have IC50 up to about 0.98 µM;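 also: inhibitors leave more ATP so luminescence rises with inhibition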); conditions: recombinant PfCDPK1, Kinase-Glo ATP depletion luminescence
Calcium-dependent protein kinase 1 (Plasmodium falciparum (isolate 3D7)), sequence (P62344 whole entry, looked up): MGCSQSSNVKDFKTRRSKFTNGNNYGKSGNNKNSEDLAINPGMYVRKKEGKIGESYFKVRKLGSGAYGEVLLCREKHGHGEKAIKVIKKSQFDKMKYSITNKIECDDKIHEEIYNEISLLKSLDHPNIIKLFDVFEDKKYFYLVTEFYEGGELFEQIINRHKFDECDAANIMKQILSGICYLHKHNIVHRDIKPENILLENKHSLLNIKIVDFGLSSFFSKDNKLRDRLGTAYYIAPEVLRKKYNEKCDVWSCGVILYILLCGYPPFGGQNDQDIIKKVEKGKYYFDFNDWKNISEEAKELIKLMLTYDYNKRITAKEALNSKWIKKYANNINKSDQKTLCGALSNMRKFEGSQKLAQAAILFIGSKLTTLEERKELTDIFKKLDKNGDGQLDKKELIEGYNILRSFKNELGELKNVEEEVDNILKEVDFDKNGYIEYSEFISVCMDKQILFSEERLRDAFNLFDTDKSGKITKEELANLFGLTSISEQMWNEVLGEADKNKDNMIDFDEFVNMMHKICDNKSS

[6] = target: Plasmodium falciparum protein kinase 6 (PK6, PF3D7_1337100) (UniProt Q8IDW1); test: PfPK6 kinase inhibitors, biochemical, TCAMS library (AID 1159586); conditions: recombinant PfPK6, Kinase-Glo ATP depletion luminescence
Plasmodium falciparum protein kinase 6 (PK6, PF3D7_1337100), sequence (Q8IDW1 1-305): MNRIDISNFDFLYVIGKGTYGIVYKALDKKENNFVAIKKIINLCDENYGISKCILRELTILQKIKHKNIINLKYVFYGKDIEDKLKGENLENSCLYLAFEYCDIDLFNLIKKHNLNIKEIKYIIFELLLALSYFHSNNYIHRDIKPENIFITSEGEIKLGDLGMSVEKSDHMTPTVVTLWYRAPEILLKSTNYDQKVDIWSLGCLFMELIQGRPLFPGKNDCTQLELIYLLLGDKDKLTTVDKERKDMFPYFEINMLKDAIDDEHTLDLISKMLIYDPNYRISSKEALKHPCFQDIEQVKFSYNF

[7] = target: Protein kinase 7 (PK7), Plasmodium falciparum 3D7 (PF3D7_0213400) (UniProt Q7YTF7); test: inhibition of Plasmodium PK7 catalytic activity – biochemical, TCAMS antimalarial set, Kinase-Glo luminescence (AID 1159587); conditions: recombinant PfPK7, Kinase-Glo ATP depletion luminescence
Protein kinase 7 (PK7), Plasmodium falciparum 3D7 (PF3D7_0213400), sequence (Q7YTF7 1-343): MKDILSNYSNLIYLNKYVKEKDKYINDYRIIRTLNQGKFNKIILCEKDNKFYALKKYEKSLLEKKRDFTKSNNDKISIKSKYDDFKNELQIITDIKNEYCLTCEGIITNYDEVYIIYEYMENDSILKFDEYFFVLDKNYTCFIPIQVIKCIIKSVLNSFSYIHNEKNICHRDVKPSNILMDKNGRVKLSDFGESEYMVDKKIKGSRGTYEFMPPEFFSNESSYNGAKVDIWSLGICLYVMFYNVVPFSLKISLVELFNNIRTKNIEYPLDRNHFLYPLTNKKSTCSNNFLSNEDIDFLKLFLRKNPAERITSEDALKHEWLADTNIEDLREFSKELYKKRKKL

[8] = target: Calcium-dependent protein kinase 4 (Plasmodium falciparum (isolate 3D7)) (UniProt Q8IBS5); test: PfCDPK4 kinase inhibitors, biochemical, TCAMS library (AID 1159588; cut-off not given, nearly all actives have IC50 up to about 0.91 µM); conditions: recombinant PfCDPK4, Kinase-Glo ATP depletion luminescence
Calcium-dependent protein kinase 4 (Plasmodium falciparum (isolate 3D7)), sequence (Q8IBS5 whole entry, looked up): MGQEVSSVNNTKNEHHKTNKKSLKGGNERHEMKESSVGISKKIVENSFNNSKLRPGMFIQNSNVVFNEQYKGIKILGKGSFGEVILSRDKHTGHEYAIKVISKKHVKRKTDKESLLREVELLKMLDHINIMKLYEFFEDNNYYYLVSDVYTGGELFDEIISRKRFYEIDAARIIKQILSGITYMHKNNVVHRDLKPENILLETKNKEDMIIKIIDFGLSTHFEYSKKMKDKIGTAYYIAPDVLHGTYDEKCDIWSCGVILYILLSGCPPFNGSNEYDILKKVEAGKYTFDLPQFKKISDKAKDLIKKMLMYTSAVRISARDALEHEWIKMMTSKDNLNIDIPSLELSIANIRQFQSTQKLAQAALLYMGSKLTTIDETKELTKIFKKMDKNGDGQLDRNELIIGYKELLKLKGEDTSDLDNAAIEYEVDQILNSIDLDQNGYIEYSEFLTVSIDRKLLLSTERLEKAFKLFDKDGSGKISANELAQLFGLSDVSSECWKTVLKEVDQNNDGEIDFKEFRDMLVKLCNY

CCCOc1ccc(N2C(N)=NC(N)=NC2(C)C)cc1
active: growth inhibition [4] 97%
inactive: growth inhibition [1] 2% | inhibition [2] 1% | inhibition [3] -6% | outcome [5] | outcome [6] | outcome [7] | outcome [8]

CN(C)Cc1ccc(O)c(-c2ccc(C(C)(C)C)cc2)n1
active: growth inhibition [4] 86%
inactive: growth inhibition [1] 25% | inhibition [2] -1% | inhibition [3] -5% | outcome [5] | outcome [6] | outcome [7] | outcome [8]

c1ccc(CNCc2cccc(-c3ccc(-c4nc5ccccc5[nH]4)cc3)c2)cc1
inactive: growth inhibition [1] 39% | inhibition [2] 10% | inhibition [3] -5% | outcome [5] | outcome [6] | outcome [7] | outcome [8]
active: growth inhibition [4] 97%

Cc1nc(Nc2ccncc2)cc(-c2ccncc2)n1
inactive: growth inhibition [1] 3% | inhibition [2] 6% | inhibition [3] -2% | outcome [5] | outcome [6] | outcome [7] | outcome [8]
active: growth inhibition [4] 100%
